Most compounds without a hit are left out; they make up all but 3.5% or so of the library.
FBW7 activator: FBW7 E3 ligase activators, primary screen, biochemical, AlphaScreen, human | AlphaScreen FBW7–phospho-cyclin E peptide binding, activator screen | F-box/WD repeat-containing protein 7 (Homo sapiens), Q969H0 | actives 0.13% (n = 650,000) | AID 1259310, 2017 | normalized activity (activation), % at 26.1 µM; in the data active means normalized activity above about 1.9%;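 further: purified mutant Fbw7 with reduced substrate affinity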
TEAD-YAP block: TEAD-YAP interaction inhibition, primary screen, TEAD-YAP interaction inhibitor project, luminescence, HEK-TIYL cells; TEAD-Gal4/YAP UAS-luciferase luminescence; actives 1.4% (n = 640,000); inhibition, % at 9.12 µM; in the data active means inhibition above about 32%;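 further: 0% = median of test compound wells and 100% = reference inhibitor wells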
MITF inh: MITF inhibitors, primary screen, biochemical, AlphaScreen, human. Microphthalmia-associated transcription factor (Homo sapiens), O75030. AlphaScreen MITF homodimerization, bead proximity signal. inhibition, % at 2.6 µM. actives 0.91% (n = 650,000). AID 1259374, 2018; in the data active means inhibition above about 50%;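 further: 0% = vehicle wells with protein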
GPR151 ag: activators of human GPR151, primary screen, cell-based, PathHunter beta-arrestin, luminescence; AID 1508602, 2020; PathHunter beta-arrestin GPR151 cells; G-protein coupled receptor 151 (Homo sapiens), Q8TDV0; activation, % at 11.2 µM; actives 1% (n = 650,000); in the data active means activation above about 4.9%;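 further: 0% = median of compound wells and 100% = cells with positive control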
Target sequence (Q8TDV0 whole entry, looked up): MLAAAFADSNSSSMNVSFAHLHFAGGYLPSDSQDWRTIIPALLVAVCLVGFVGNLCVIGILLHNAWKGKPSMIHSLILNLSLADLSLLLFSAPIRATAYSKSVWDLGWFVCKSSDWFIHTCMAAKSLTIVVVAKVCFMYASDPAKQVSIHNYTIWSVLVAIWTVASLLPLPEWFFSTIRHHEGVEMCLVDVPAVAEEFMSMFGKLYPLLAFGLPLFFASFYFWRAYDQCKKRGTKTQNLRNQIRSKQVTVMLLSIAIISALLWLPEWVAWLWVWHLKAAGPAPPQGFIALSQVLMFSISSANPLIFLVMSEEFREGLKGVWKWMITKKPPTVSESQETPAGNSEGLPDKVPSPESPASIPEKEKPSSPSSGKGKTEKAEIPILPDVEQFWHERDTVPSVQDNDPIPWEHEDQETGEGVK
GPR151 conf act: GPR151 activators, triplicate retest, confirmation, cell-based, PathHunter beta-arrestin, luminescence. 6,700 tested, under 10 active. activation, % at 11.2 µM. shares compounds with GPR151 ag. GPR151 PathHunter beta-arrestin cells, 90 min; % of EA-reagent control over plate median. AID 1508609, 2020;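 active means mean percent activation across replicates above the confirmation screen cutoff of 4.91%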
GPR119 ag: GPR119 activators in beta-arrestin cells, counter-screen for GPR151 activator project, cell-based, PathHunter beta-arrestin, luminescence, triplicate; 90 min; 0 = compound-well median, 100 = enzyme-acceptor control; activation, % at 11.2 µM; actives 0.3% (n = 6,700); shares compounds with GPR151 ag; AID 1508611, 2020;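 active means mean percent activation in the counterscreen above 29.09%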;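 further: counterscreen on off-target GPR119 to flag nonselective hits from the GPR151 activator screen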
* marks the source's active call; other numbers are inactive results; . = no result given.

SMILES	FBW7 activator	TEAD-YAP block	MITF inh	GPR151 ag	GPR151 conf act	GPR119 ag
Cc1ccc2c(c1)cc(CN(Cc1cccs1)C(=O)C1CC1)c1nnnn12	1.1	-2.8	16.6	5.4*	0.5	4.5
COc1ccc(-n2ccnc2CN2CCN(C(C)C)C(CCO)C2)cc1 (stereo not drawn)	-0.1	-1.2	5.1	5.0*	0.1	-9.3
O=C(NCc1cccc(C(F)(F)F)c1)c1cnc(-c2ccccc2)s1	0.0	14.0	1.4	7.6*	-1.0	-3.9
CCCCC/C=C/C=C1/C(=O)C=C[C@@H]1C/C=C\CCCC(=O)O	.	.	34.7	-0.1	.	.
CC12CCC(C(=O)NCc3ccccc3)(OC1=O)C2(C)C (stereo not drawn)	-0.1	7.1	-14.8	5.3*	0.4	7.4
CC1=C(C(=O)Nc2ccccc2C)C(c2ccccc2)C(C#N)=C(SCC(=O)Nc2ccccc2C)N1 (stereo not drawn)	0.2	2.1	23.4	0.7	.	.
CCCc1ccc(OCCCC(=O)Nc2nnc(COC)s2)cc1	0.0	-5.3	4.6	6.9*	0.1	-4.0
CCN(CC)C(=O)COc1cc2oc(=O)c(CC(=O)OC)c(C)c2cc1Cl	-0.1	-4.4	4.2	7.1*	0.1	-1.7
CCN(CC)C(=O)C1CCCN(c2nc(Nc3ccccc3)nc(N(CC)CC)n2)C1 (stereo not drawn)	-0.3	2.3	2.7	5.7*	-1.2	-12.3
O=C(Nc1cc(-c2cccs2)nn1CCO)C1CCC1	-0.3	-0.2	-1.0	-0.4	.	.
COc1ccc(-c2noc(CC(=O)Nc3ccc(C(C)C)cc3)n2)cc1	0.1	-6.1	2.3	6.0*	0.6	2.1
COc1ccccc1C(=O)Oc1coc(CSc2nc(C)cs2)cc1=O	-0.1	10.0	-12.5	7.5*	-1.2	-5.1
COc1ccc(OC)c(CNC(=O)CCc2c(C)nc3nc(CN)nn3c2C)c1	0.4	5.5	12.3	-0.2	.	.
CCOc1ccccc1NC(=O)CN1CCN(c2ccc(F)cc2)CC1	0.0	-8.1	6.8	-0.6	.	.
NS(=O)(=O)c1ccc(N/N=C2\CCc3ccccc32)c([N+](=O)[O-])c1	-0.2	-0.5	9.7	7.5*	-0.9	-7.5
CC(C)NC(=O)c1cnc2scc(-c3ccccc3)n2c1=O	-0.2	2.2	3.2	8.5*	2.3	3.3
Cc1c(NC(=O)c2cccc(NC(=O)c3cccs3)c2)c(=O)n(-c2ccccc2)n1C	0.1	-7.8	-4.9	-0.2	.	.
CCOC(=O)N1CCc2c(sc(NC(=O)/C=C/c3ccccc3Cl)c2C#N)C1	-0.1	-2.3	-6.3	-0.7	.	.
COC(=O)C(NC(=O)Nc1ccc(OC(F)(F)F)cc1)(Nc1cccc(C)c1Cl)C(F)(F)F (stereo not drawn)	0.1	-1.6	-13.7	-0.1	.	.
Cc1ccc(CS(=O)Cc2ccc(C(=O)N3CCC(C(N)=O)CC3)o2)cc1 (stereo not drawn)	0.0	-14.4	-4.3	0.5	.	.
COc1ccc(-n2nc(C(=O)NCC(=O)NCCCN3CCN(c4cccc(Cl)c4)CC3)c3ccccc3c2=O)cc1OC	0.1	16.6	20.2	4.9*	-0.3	-0.4
O=C(CSc1nc2ccccc2c(=O)[nH]1)N1CCc2ccccc2C1	0.0	-2.1	14.6	0.1	.	.
CCN(C(=S)NCCOC)c1cccc2ccccc12	0.8	-6.1	15.7	13.5*	-1.7	-13.3
COCCn1nnnc1C(c1cc2cccc(C)c2[nH]c1=O)N1CCCCC1 (stereo not drawn)	-0.1	4.7	-0.5	5.2*	0.1	0.6
COc1ccc(C(C)n2c(C)c3c(C)nnc(C)c3c2C)cc1 (stereo not drawn)	0.8	-13.0	-9.5	11.3*	0.2	-0.9
SMILES	FBW7 activator	TEAD-YAP block	MITF inh	GPR151 ag	GPR151 conf act	GPR119 ag
O=C(Nc1ccccc1)c1c(C(F)(F)F)nc2ccccn12	-0.2	5.4	6.0	2.4	.	.
Cc1ccccc1OCc1n[nH]c(=S)n1C	-0.1	4.7	-5.8	7.2*	-0.3	-0.8
O=C(NCc1cccc(C(F)(F)F)c1)c1cnc(NC2CCC(O)CC2)s1 (stereo not drawn)	0.1	3.8	3.5	5.1*	-1.0	2.1
Cc1cccn2c(=O)c3c(nc12)CCN(C(=O)Nc1cccc(F)c1)C3	0.4	-2.2	6.9	0.2	.	.
Cc1ccc(OCC(=O)N(C)C2CCCCC2)cc1C	-0.2	-73.1	-5.0	5.0*	-0.9	6.9
CCC(NC(=O)CCc1nnc(Cc2cc(OC)ccc2OC)o1)c1ccc(F)cc1 (stereo not drawn)	0.3	-10.3	16.9	-2.7	.	.
O=C1COc2cc(-c3c(NC4CCCCC4)c(=O)c3=O)ccc2N1	0.0	-5.7	3.6	14.1*	-0.3	-1.6
Cc1cc(OCC(=O)NCc2nc(-c3ccccc3)no2)cc(C)c1Br	0.0	7.8	7.8	10.9*	-0.4	-4.7
CCOC(=O)c1oc2ccccc2c1NC(=O)C1COc2ccccc2O1 (stereo not drawn)	0.1	10.4	-0.1	5.5*	-0.1	3.5
COc1cccc(-c2cc(CC(=O)NCCC3=CCCCC3)no2)c1	-0.1	-16.8	-7.2	6.1*	-0.5	-3.9
O=C(N/N=C\c1ccccc1F)c1cnccn1	-0.1	-30.1	10.2	-0.7	.	.
CC(=O)OC1C2CC(C1I)C(C(F)(F)F)(C(F)(F)F)N2 (stereo not drawn)	0.0	0.8	10.0	-0.3	.	.
CC(C)c1[nH]nc2c1C(C(C)C)C(C#N)=C(N)O2 (stereo not drawn)	0.3	0.0	3.2	8.3*	0.9	-5.8
CCn1c(SCC(=O)N2CCCC2)nnc1-c1c[nH]c2ccccc12	-0.2	0.7	-6.7	0.3	.	.
Cc1nnc(SCC(=O)N2CCCC2)s1	0.0	-1.9	1.9	-2.5	.	.
O=C(NCCn1cc(SCc2ccc(Br)cc2)c2ccccc21)c1ccc(F)cc1	-0.1	2.9	1.0	5.0*	-0.5	-4.8
Cc1ccc(CN2CCC(C(=O)N3CCCCC3)CC2)cc1	0.1	6.0	49.7	1.9	.	.
CC(C)(C)c1cc(-c2ccccc2)cc(-c2ccccc2O)n1	-1.4	-13.7	4.4	2.3	.	.
NS(=O)(=O)c1ccc(NC(=S)NC(=O)C(c2ccccc2)c2ccccc2)cc1	-0.4	-5.0	1.6	5.4*	0.0	-5.7
CCC(=O)NCC(c1cccs1)S(=O)(=O)c1ccc(Cl)cc1 (stereo not drawn)	0.1	1.3	8.2	1.0	.	.
COc1ccc(CCNC(=O)c2sc3nc(C)nc(N4CCC(C)CC4)c3c2C)cc1OC	0.1	-13.7	4.7	1.1	.	.
COc1ccc(NC(=O)CCS(=O)(=O)c2ccc(Cl)cc2)cc1Cl	0.0	-1.2	0.8	0.0	.	.
